Experimental data: PubChem BioAssay (NCI)
About 83,000 compounds went through this panel and 20% of them were active in at least one assay; those are over-represented in the sample as a whole.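 Plates (96-well) were seeded with cells, treated with compound at one concentration, and incubated for 48 hours before percent growth was determined.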 Values without a mark were called inactive. Activity calls are given as the source filed them. The calls were made as follows: active = growth percent below 10; inactive = the rest.

Assays:
Test in all cases: NCI-60 one-dose screen, 48 h (100 = growth as untreated, 0 = no growth, -100 = all killed)
Conditions in all cases: 10 µM unless noted
RPMI-8226 leukemia = system: RPMI-8226 leukemia
OVCAR-8 ovarian = system: OVCAR-8 ovarian
OVCAR-5 ovarian = system: OVCAR-5 ovarian
OVCAR-4 ovarian = system: OVCAR-4 ovarian
SK-OV-3 ovarian = system: SK-OV-3 ovarian
IGROV1 ovarian = system: IGROV1 ovarian
OVCAR-3 ovarian = system: OVCAR-3 ovarian
HS 578T breast = system: HS 578T breast
NCI/ADR-RES ovarian = system: NCI/ADR-RES ovarian

Structure (SMILES) | growth (RPMI-8226 leukemia) | growth (OVCAR-8 ovarian) | growth (OVCAR-5 ovarian) | growth (OVCAR-4 ovarian) | growth (SK-OV-3 ovarian) | growth (IGROV1 ovarian) | growth (OVCAR-3 ovarian) | growth (HS 578T breast) | growth (NCI/ADR-RES ovarian)
Cc1c(Cl)cc(-n2c(=O)c3ccccc3c3ccccc3c2=O)cc1Cl | 91.8% | 105% | 101% | 104% | 98.4% | 86.7% | 127% | 99.3% | 102%
O=C1N=c2cc3c(cc2=C/C1=C/c1sc(=S)n(CCc2ccc(O)cc2)c1O)OCCO3 | 33.4% | 28.6% | 64% | 80.9% | 105% | 49% | 76.1% | 74.9% | 64.7%
Cc1cccc(NC(=O)N/C(N)=N/c2nc(C)c(C)s2)c1 | 28.8% | 58% | 82.3% | 76% | 65.6% | 47.5% | 39.8% | 43.9% | 25.3%
COc1ccc(OC)c(-c2c(C#N)c(-c3ccc(Cl)cc3)nc3c2c(-c2ccccc2)nn3-c2ccccc2)c1 | 95.8% | 101% | 101% | 102% | 100% | 108% | 107% | 100% | 99.6%
CCC1(C2CCCC2)NC(=O)NC1=O (configuration not stated) | 91.3% | 109% | 80.5% | 113% | 112% | 97.5% | 111% | 98.9% | 109%
Cc1cccc(NC(=O)CSc2nc3ccccc3[nH]2)c1 | 99.8% | 103% | 106% | 93.2% | 95.9% | 97.6% | 107% | 90.7% | 98.4%
O=c1cc(-c2ccc(Cl)cc2)[nH]c2ccccc12 | 71.5% | 102% | 91.7% | 92.1% | 90.4% | 81.7% | 81.7% | 106% | 62.2%
COC(=O)c1c2c(c[n+]([O-])c1C)C(=O)C=CC2=O | 57.6% | 35.3% | 118% | -13.2% (active) | 97% | 2.42% (active) | -66.3% (active) | 86.3% | 97.1%
COc1cc(N2C(=O)c3nccnc3C2=O)cc(OC)c1OC | 97.6% | 104% | 109% | 105% | 103% | 98.2% | 120% | 104% | 104%
CNC(=O)c1cc(Oc2cccc3nc(Nc4ccc(F)c(Cl)c4)ccc23)ccn1 | 54.1% | 44.8% | 91.9% | 40.1% | 70.1% | 44.5% | 64.6% | 70% | 57.4%
CC(=O)c1nc(Nc2ccc(C)cc2)sc1C | 96.2% | 95% | 97% | 110% | 97.8% | 86.9% | 97.5% | 90.1% | 99.4%
CCN(CC)c1ccc(C(=O)c2ccc(N(CC)CC)cc2)cc1 | 20.8% | 32.2% | 40.8% | 61.4% | -1.44% (active) | 37.3% | -20.3% (active) | 36.2% | -27.8% (active)
COc1ccc(Cl)cc1NC(=O)C(Br)C(Br)C(=O)O (configuration not stated) | 11.7% | 45.3% | 122% | 30.5% | 101% |  | 9.69% (active) | 86.3% | -13.8% (active)
O=c1[nH]nc(-c2ccccc2)c2c(-c3ccccc3)onc12 | 19.5% | 54.3% | 58.7% | 64.1% | 15.4% | 13.2% | -15.8% (active) |  | 30.4%
C[C@]12CC[C@@H]3c4cc(OC(F)F)c(O)cc4CC[C@H]3[C@@H]1CC[C@@H]2OS(N)(=O)=O | 26.6% | 39.3% | 57.5% | 67.7% | 39.7% |  | -0.18% (active) | 32.5% | 12.5%
CCCc1cc2c(=O)c(C(=O)OC)c[nH]c2cc1N(CC)CC | 82.5% | 102% | 88.8% | 101% | 100% |  | 95.3% | 123% | 99%

Structure (SMILES) | growth (RPMI-8226 leukemia) | growth (OVCAR-8 ovarian) | growth (OVCAR-5 ovarian) | growth (OVCAR-4 ovarian) | growth (SK-OV-3 ovarian) | growth (IGROV1 ovarian) | growth (OVCAR-3 ovarian) | growth (HS 578T breast) | growth (NCI/ADR-RES ovarian)
N#Cc1nc(C#N)c(Sc2ccccc2)c(Sc2ccccc2)c1Sc1ccccc1 | 0.263% (active) | 3.62% (active) | -71.3% (active) | -11.9% (active) | -10.3% (active) |  | -87.7% (active) | 55.2% | 20.3%
CC(C)=C[C@@H]1c2c(c3ccccc3n(C)c2=O)O[C@H]2c3c(c4ccccc4n(C)c3=O)OC(C)(C)[C@@H]12 | -36.8% (active) | 90.4% | 98.7% | 64.9% | 118% |  | 91.9% | 93.2% | 75.4%
Cc1ccc(/C=C/c2c(C(=O)/C=C/c3ccc(C(F)(F)F)cc3)c(C)nc3ccccc23)cc1 | -26.8% (active) | 4.18% (active) | -39.6% (active) | -74.1% (active) | -47.5% (active) | -80.1% (active) | -86.3% (active) | -13.2% (active) | -0.26% (active)
COc1ccc(-c2[nH]c(=S)n(C(CC3(C)NCC(=O)N3n3c(-c4ccccc4)cc(C)nc3=S)c3ccc(OC)cc3)c(=O)c2Br)cc1 (configuration not stated) | -7.13% (active) | 71.2% | 83.4% | 54.9% | 62.4% | 50.6% |  | 40.7% | 80.3%
Cn1c(=O)c2[nH]c(NN)nc2n(C)c1=O | 96% | 129% | 115% | 116% | 114% | 116% |  | 122% | 113%
COc1ccc(Nc2nnc(SCc3ccccc3F)s2)cc1 | 71.6% | 100% | 92.8% | 99.4% | 90.9% | 8.8% (active) |  | 98% | 99.1%
COc1ccc(-c2nc3sccn3c2-c2cc(-c3cc(OC)c(OC)c(OC)c3)on2)cc1 | 41.5% | 94.6% | 124% | 84.4% | 92.2% |  | 76% | 92.5% | 87.5%
COc1ccc(-c2nc(SCC(=O)Nc3nc(-c4ccccc4)cs3)[nH]c(=O)c2C#N)cc1 | 93% | 101% | 84.6% | 109% | 81.6% |  | 107% | 78% | 95.5%
O=c1c2c3c(sc2n2c(-c4cn(-c5ccccc5)nc4-c4ccc(Cl)cc4)nnc2n1Cc1ccccc1)CCCC3 | 94.1% | 97.1% | 103% | 95.5% | 109% |  | 103% | 96.9% | 101%
Cc1c(C(=O)N[C@@H](Cc2ccccc2)C(=O)C(=O)NCCc2ccccc2)[nH]c2ccccc2c1=O | 89.8% | 98.6% | 102% | 94% | 107% |  | 105% | 105% | 100%
S=C(c1ccc2c(c1)OCO2)N1CCN(c2ccccc2Cl)CC1 | 85.9% | 102% | 97.6% | 98.7% | 102% |  | 112% | 107% | 99.7%
COc1cc(C2CC(=O)Nc3c2c(C)nn3-c2nc3ccccc3[nH]2)c(OC)c2c1OCO2 (configuration not stated) | 60.1% | 67.9% | 105% | 76% | 81.7% | 63.1% | 68.8% | 53.1% | 63.2%
O=S(=O)(O)c1ccc(N/N=C/c2ccccc2Cl)cc1 | 98.7% | 115% | 104% | 112% | 112% | 101% |  | 111% | 110%
COc1ccc2c(c1)C(=O)/C(=C/c1ccc(OCC(=O)Nc3nccs3)cc1)O2 | -53.8% (active) | 19.1% | -31.5% (active) | 48.3% | 37.9% |  | -24.4% (active) | 56.2% | 56.9%
CC(C)CC(NC(=O)CN(Cc1ccccc1)S(C)(=O)=O)C(=O)O (configuration not stated) | 102% | 100% | 94% | 104% | 90.9% |  | 96.6% | 91.6% | 98.9%
